Measured values reported in ChEMBL document CHEMBL3988442, “University of Dundee, Small-Polar-MMV Screening Library” (2021).
Several values for one entry are separate records, joined by “and”; a condition that tells them apart may be missing. Equal values may be shown once. The campaign covered roughly 34,000 compounds. About 290 (0.85%) showed an effect of 50% or more. The full list was thinned out, with strong results kept by preference.

System: Plasmodium falciparum
Experiment: Plasmodium falciparum sporozoite viability assay
Type: functional, organism-based
Parameters: scale not given: in the data most compounds retested in dose-response had high values

Row | SMILES | Percent Effect (10 mM as filed; unlikely as a test dose) | Percent Effect
1 | Cc1cc(C)c(S(=O)(=O)NCCC(=O)NCc2ccoc2)c(C)c1 |  | -16.91%
2 | COCCN1CCN(C(C)C(=O)Nc2ccnn2C(C)C)CC1 (stereo unspecified) |  | -4.51%
3 | COc1ccc(NC(=O)c2ccc(CN3CC[C@H](O)C3)cc2)c(OC)n1 | -15.85% and -8.926% | 
4 | CN(C)CCN1C(=O)CC[C@@H]2[C@H]1CCN2Cc1cccc(C#N)c1.O=C(O)C(F)(F)F.O=C(O)C(F)(F)F |  | -0.2577%
5 | OCC(CO)N1CCCC(Cc2cnc(Nc3ccccn3)cn2)C1 (stereo unspecified) |  | 3.086%
6 | Cc1cn2c(n1)C(CNCC1=Cc3ccccc3OC1)CCC2 (stereo unspecified) | 102.3% and 118.3% and 103.2% | 
7 | O=C(CO)N1CCC(CCc2ccnc(Nc3cnccn3)c2)CC1 |  | -3.121%
8 | CC(C)c1nc2cc(NC(=O)c3n[nH]c4c3CCC4)ccc2n1C | 73.89% and 87.21% | 
9 | Cc1ccc(-c2nccn2-c2ccc(OC3CCN(C)CC3)cc2)o1 | 49.42% and 35.94% | 
10 | O[C@H]1CN(c2nc(-c3ccccc3)no2)C[C@@H]1N1CCOCC1 | -27.06% and -32.72% | 
11 | CS(=O)(=O)NCc1cn2c(n1)CN(C(=O)c1ccc[nH]1)CC2 |  | -21.11%
12 | COc1ccc(OCCc2cc(C3CNCCO3)nn2C)cc1 (stereo unspecified) |  | 0.06458%
13 | COc1ccc(CN(C)c2ccc(-c3nccn3C)nn2)cc1OC | 63.95% and 77.57% | 
14 | CN1CCN(Cc2ccc(-c3ccc(-c4ccn[nH]4)cc3)nc2)CC1 | 56.12% and 32.6% | 
15 | O=C(Cn1cc(Cl)cn1)Nc1ccc2c(c1)OCCCO2 | -49.11% and -46.89% | 
16 | COCc1nc(CNC2CCCc3c2cnn3C(C)(C)C)cs1 (stereo unspecified) | 80.27% and 81.73% | 
17 | Cc1csc(CNCC(C)c2nc3ccccc3o2)n1 (stereo unspecified) |  | 10.3%
18 | COc1ccc(C(CO)NC(=O)Nc2cccc(C#N)c2)cc1 (stereo unspecified) | 6.223% and 12.91% and -11.88% | 
19 | Cn1cnc2c1CCN(Cc1nc(-c3ccco3)no1)C2 | 12.07% and 12.49% | 
20 | O=C(Nc1cc(C2CCOCC2)[nH]n1)c1cc[nH]n1 |  | -6.094%
21 | CC1=N[C@@]2(CC[C@@H]3CN(C(=O)NCCc4ccccc4)C[C@@H]32)C(=O)N1 |  | 2.735%
22 | N#Cc1cc(NC(=O)c2ccccc2)ccc1N1CCC(O)CC1 |  | -10.71%
23 | Cc1nc(CN2CCC3(CC2)NC(=O)CC3c2cccnc2)cs1 (stereo unspecified) |  | -8.123%

Row | SMILES | Percent Effect (10 mM as filed; unlikely as a test dose) | Percent Effect
24 | CC(Nc1nccc(CCC(F)(F)F)n1)c1nc(-c2ccccn2)no1 (stereo unspecified) | 60.54% and 52.08% | 
25 | CC(CNC(=O)c1cc(N2CCNC2=O)ccc1F)c1ccccc1 (stereo unspecified) | 35.08% and 63.14% | 
26 | CN(CC(=O)NCC1CCCO1)Cc1nc2c(s1)CCCC2 (stereo unspecified) | 56.93% and 58.41% | 
27 | O=C(CCn1cc(Cl)cn1)Nc1ccc2c(c1)OCCO2 | 65.57% and 50.96% | 
28 | COc1c(C2CCCN2C(=O)c2ccc3c(c2)OCO3)c(C)nn1C (stereo unspecified) |  | 6.2%
29 | Cc1cc(N2CCC(c3n[nH]c4nccnc34)CC2)ncn1 |  | 7.584%
30 | Cc1nccn1C1CCCN(C(=O)c2ccc(-n3cccn3)nc2)C1 (stereo unspecified) |  | -4.8%
31 | CN1CCN(C2CCN(CCOc3ccccc3)CC2)C1=O |  | 2.798%
32 | c1cc(-c2noc([C@@H]3Cc4nc[nH]c4CN3)n2)ccn1 | -0.1591% and 11.18% | 
33 | CCn1cnnc1CNC(=O)N1CCC(CN2CCCCCC2)CC1 |  | 4.778%
34 | CC(C(=O)NCc1ccnc(N2CCOCC2)c1)n1cccn1 (stereo unspecified) |  | 3.476%
35 | CN(Cc1nnc(-c2ccco2)o1)Cc1nc2c(s1)CCCC2 | -11.23% and -0.3712% and 0.4353% | 
36 | CN(Cc1noc(C2CC2)n1)C1CCN(CC(=O)N2CCOCC2)C1 (stereo unspecified) |  | 4.316%
37 | CC(=O)N1CCCC1(C)c1nc(C)no1 (stereo unspecified) |  | 0.7282%
38 | COc1ccncc1NC(=O)c1[nH]nc(C(C)C)c1Br | 41.3% and 28.4% | 
39 | COC(=O)CC1CCN(C(=O)Nc2ccc(-c3ccn[nH]3)cc2)C1 (stereo unspecified) | 84.64% and 84.71% and 100.4% | 
40 | CSCCc1nc(C(C)C)nn1-c1ccncc1C | -19.09% and -18.73% | 
41 | NCCO[C@H]1C[C@@H](O)C12CCN(C(=O)CCOc1ccccc1)CC2 | 3.322% and 1.71% | 
42 | CN1CCN(C(=O)[C@H]2C[C@H]3[C@H](CCN3Cc3nccs3)O2)CC1 |  | 0.9025%
43 | O=C1[C@H]2CN(C(=O)[C@H]3CCCO3)C[C@H]2CN1CC1CC1 |  | 2.539%
44 | Cc1ncncc1-c1ccnc(NC(C)C)n1 |  | -0.5927%
45 | CC(C)N1CCO[C@@H]2CN(C(=O)NCc3ccccc3)CC[C@@H]2C1.O=C(O)C(F)(F)F |  | 8.185%
46 | Cc1ccc(CNC2CCCc3c2cnn3Cc2ccccc2)s1.Cl (stereo unspecified) |  | -20.07%

Row | SMILES | Percent Effect (10 mM as filed; unlikely as a test dose) | Percent Effect
47 | Cc1cnc(N(C)Cc2cnc3ccccc3n2)nc1N(C)C | 42.78% and 58% | 
48 | CNS(=O)(=O)c1ccc(C(=O)N2CCCCC2c2ccc(C)cc2)o1 (stereo unspecified) |  | -0.2417%
49 | Cl.c1cc(OCc2ccc3c(c2)OCO3)ccc1CNC1CC1 | 33.09% and 60.95% and 82.86% | 
50 | CC(C)c1ncc2c(n1)CN(Cc1nc(-c3cccs3)no1)CC2 | 13.28% and 7.226% and -0.3719% | 
51 | Cc1ccc(OCCN(C)C(=O)CCCC(N)=O)c(C)c1 |  | -6.308%
52 | CN1CC2(CCCN(Cc3nnc(-c4ccco4)o3)CC2)OC1=O (stereo unspecified) | -3.132% and -3.886% | 
53 | Cc1nc(CN2CCC2(CCCc2ccccn2)C(=O)N(C)C)co1 (stereo unspecified) |  | 12.32%
54 | O=C(NCC1CCOC1)Nc1ccc(OCC(F)(F)F)nc1 (stereo unspecified) |  | -8.857%
55 | CCC(=O)NC1CCCN(C(=O)Nc2cccc(COC(C)C)c2)C1 (stereo unspecified) |  | 3.429%
56 | CCc1nccn1CC1CCCN1S(=O)(=O)Cc1ccccc1 (stereo unspecified) |  | 3.419%
57 | O=C(NCCCO)c1cnc(-c2ccccc2)nc1O |  | -8.71%
58 | O=C(CCCc1ccccn1)N1CCCC(n2cccn2)C1 (stereo unspecified) |  | 0.2979%
59 | COCCC(=O)N1CCCN(Cc2nccn2C(C)C)CC1 |  | 9.219%
60 | COc1ccccc1CNC(Cc1cccs1)c1nc(C)cs1.Cl (stereo unspecified) |  | -2.216%
61 | O=C(N[C@@H]1CN(Cc2ccc3cc[nH]c3c2)C[C@H]1O)c1cnccn1 |  | -1.172%
62 | Cc1ccc(Sc2ccc(N3CCC(C(=O)O)CC3)nn2)cc1 | 64.84% and 62.96% | 
63 | CC(O)CN1CCC(CNCc2ccc(C(N)=O)cc2)CC1 (stereo unspecified) |  | 0.9015%
64 | Cc1cc(C(=O)N[C@@H]2CCC[C@@H](N3CCOCC3)[C@@H]2O)no1 |  | 7.233%
65 | Cc1ccnc(NC(=O)CSCc2cccnc2)c1 | 65.53% and 89.16% | 
66 | CNC(=O)CNC(=O)c1ccc(-c2scnc2C)nc1 |  | 1.458%
67 | c1coc(-c2noc(CN3CCc4c(ncn4C4CC4)C3)n2)c1 | 9.104% and 3.38% | 
68 | CC(C)c1ncc2c(n1)CN(Cc1nc(-c3ccoc3)no1)CC2 | 11.99% and 7.268% and 10.61% | 
69 | Cc1nc(-c2ccsc2)sc1C(=O)N1CCn2c(C)nnc2C1 |  | 4.116%

Row | SMILES | Percent Effect (10 mM as filed; unlikely as a test dose) | Percent Effect
70 | Cc1cccc(NC(=O)c2cncc(C3CCNCC3)n2)n1 |  | 3.261%
71 | CN1CCN(Cc2cn3c(n2)CN(Cc2ccc(F)cc2)CC3)CC1.O=C(O)C(F)(F)F.O=C(O)C(F)(F)F.O=C(O)C(F)(F)F |  | 11.14%
72 | CN1CCN(Cc2ccc(-c3ccc(C(N)=O)cc3)nc2)CC1 | -29.68% and -21.28% | 
73 | Cc1ncsc1CN(C)Cc1cc2c(cc1OC(F)F)OCO2 | 74.26% and 62.83% | 
74 | Nc1nccnc1CC1CCCN(Cc2cccc3[nH]ccc23)C1 (stereo unspecified) |  | 4.859%
75 | CN(C)C(=O)c1sc2ncccc2c1C1CNCCO1.Cl (stereo unspecified) |  | -1.679%
76 | CCOCC1CN(C(=O)c2cscn2)Cc2cnn(CC3CC3)c21 (stereo unspecified) |  | 11.53%
77 | CCc1ccc(C(=O)Nc2cccc(CN3CCCC3C(N)=O)c2)cc1 (stereo unspecified) |  | -39.95%
78 | Cc1cccc(NC(=O)c2nn(C3CCS(=O)(=O)C3)c3c2CCCC3)n1 (stereo unspecified) | 27.72% and 25.15% | 
79 | COCCN(C)C(=O)Nc1cc2c(cc1SC)OCCO2 | -20.76% and -19.13% | 
80 | CC(NCC(=O)NCC(=O)Nc1ccc(F)cc1)c1cccs1 (stereo unspecified) |  | 0.1791%
81 | O=C(O)c1cc(S(=O)(=O)Nc2ccc(F)c(Cl)c2)cc2c1OCCO2 |  | 12.45%
82 | CN1CCC(CCc2ccnc(NC(=O)c3ccccn3)c2)CC1 | 67.18% and 85.05% and 49.69% | 
83 | Cc1cc(C(F)(F)F)nc(C2CCN(C(=O)CO)CC2)n1 |  | -4.597%
84 | CN(C)CCN(C)c1cc(N2CCN(c3ccccn3)CC2)ncn1 |  | -8.534%
85 | COCCN(C)c1ccc(NCc2cccnc2)nc1 | 21.13% and 22.11% | 
86 | O=C(NCC1CCCCC1)NC1CCCc2c1cnn2CCO (stereo unspecified) | 38.6% and 33.33% and 56.01% | 
87 | Cn1cc(CN2CCC3(CC2)CC(Nc2nccs2)CO3)cn1.O=C(O)C(F)(F)F (stereo unspecified) |  | 18.81%
88 | CCc1ncnc2c1CCN(CCOC)CC2.O=C(O)C(F)(F)F |  | 8.757%
89 | Cc1nn(C)c(Cl)c1C1CCCN1C(=O)c1cc(C2CC2)on1 (stereo unspecified) |  | 6.06%
90 | CC(=O)Nc1ncc(S(=O)(=O)Nc2ccc3c(c2)OCCO3)s1 | 98.04% and 98.83% | 
91 | COC(=O)CSCc1noc(-c2ccc(Cl)cc2)n1 | 72.7% and 74.65% | 
